GAA inh – alpha-glucosidase (human) inhibition; hit rate 0.005% among 200,000; purified human GAA, 4-MU-alpha-glucoside fluorescence; P10253; Potency, µM (titrated, usually from 76.9 µM), for inactives: at the top dose activity change, negative = inhibition, usual class: inhibitors;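 also: potency is read from the fitted curve at half-maximal effect; plate controls were uninhibited enzyme wells for no effect and no-enzyme background for full effect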
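Enzyme (4 nM final) mixed with compound (up to 77 uM), then 4-MU-alpha-D-pyranoside (400 uM final) added; 20 min at room temperature, pH 5.0. Reaction stopped at pH 10, fluorescence read, AC50 derived by Hill fit.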
GAA glycogen – alters human alpha-glucosidase cleavage of glycogen; recombinant GAA, glycogen substrate, Amplex Red glucose oxidase fluorescence; Potency, µM (titrated, usually from 76.4 µM), without a hit: top-dose activity change, negative = inhibition, hits mostly inhibitors; hit rate 0.38% among 300,000; AID 2100;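 also: potency is read from the fitted curve at half-maximal effect; 0% = full enzyme reaction and -100% = no-enzyme basal signal; the screen sought inhibitors and activators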
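Natural-substrate format: glycogen cleavage by 4 nM human enzyme, glucose read by Amplex Red coupling (Ex 573, Em 610 nm). Normalized to enzyme and no-enzyme controls.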
GLA inh pH 4.5 – inhibitors of human alpha-galactosidase A at pH 4.5. purified enzyme, 4-MU-alpha-Gal fluorescence, pH 4.5. 230,000 tested, under 10 active. P06280. AID 1467. activity change, negative = inhibition, % at 105 µM;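 also: 0% = full activity with enzyme and -100% = basal without enzyme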
GAA spleen mod – lysosomal alpha-glucosidase (human) modulation; human spleen homogenate, 4-MU-alpha-glucoside fluorescence; Potency, µM (doses to about 79.9 µM), for inactives: at the highest dose activity change, negative = inhibition, actives largely listed as inhibitors; hit rate 0.006% among 240,000;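 also: potency is read from the fitted curve at half-maximal effect; 0% = enzyme with vehicle and -100% = no enzyme basal signal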
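AC50 values come from Hill-equation fits of concentration-response data, normalized to no-enzyme and full-activity controls. Enzyme source: 1 ug human spleen homogenate; 1 mM fluorogenic 4-MU glucoside, pH 5.0 citrate buffer, 37 C, 40 min.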
GLA spleen mod – alpha-galactosidase A (human) modulation. P06280. human spleen homogenate, 4MU-alpha-Gal fluorescence, 40 min. Potency, µM (highest dose often 80 µM), without a hit: at the top dose activity change, negative = inhibition, usual class: inhibitors. hit rate 0.008% among 240,000;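 also: potency is read from the fitted curve at half-maximal effect; 0% = enzyme with vehicle and -100% = no enzyme basal signal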
Target sequence (P06280 32-429 limits assumed): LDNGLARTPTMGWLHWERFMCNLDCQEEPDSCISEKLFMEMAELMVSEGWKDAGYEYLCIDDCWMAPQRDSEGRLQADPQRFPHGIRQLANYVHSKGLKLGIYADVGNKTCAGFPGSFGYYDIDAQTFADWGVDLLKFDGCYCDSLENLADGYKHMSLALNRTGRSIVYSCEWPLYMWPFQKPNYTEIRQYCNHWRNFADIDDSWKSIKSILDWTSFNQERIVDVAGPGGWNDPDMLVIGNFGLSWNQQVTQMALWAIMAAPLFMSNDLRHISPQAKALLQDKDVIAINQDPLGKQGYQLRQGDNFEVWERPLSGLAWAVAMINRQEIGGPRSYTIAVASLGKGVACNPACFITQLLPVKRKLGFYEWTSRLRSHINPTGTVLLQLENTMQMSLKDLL
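qHTS titration in buffer at pH 5.0. Alpha-galactosidase activity in spleen homogenate was measured via 4-methylumbelliferone release from 1 mM fluorogenic substrate after 40 min at 37C and a pH 10 stop. AC50 came from Hill fits of control-normalized data.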
Active calls of the source: *; ? = inconclusive; . = no result shown; [ ] = remark or other dose. Shown is part of a subset that was picked to be rich in hits. Calls follow the shape of the dose curve; as a rule, active = well fitted curve in the direction sought with a large enough effect; inconclusive = small, poorly fitted or top-dose-only effect, or another doubt; inactive = no such curve, though single readings can be large; an effect the other way counts as inactive or inconclusive.

SMILES	GAA inh	GAA glycogen	GLA inh pH 4.5	GAA spleen mod	GLA spleen mod
Nc1ccccc1Nc1nc2ccccc2[nH]1	.	20µM*	.	.	.
CSCC[C@H](NC(=O)[C@H](CC(C)C)NC(=O)[C@@H]1CCCN1C(=O)[C@H](Cc1ccccc1)NC(=O)[C@H](Cc1ccccc1)NC(=O)[C@@H]1CCC(=O)N1)C(N)=O	.	.	.	12%	14%
CC(=O)Oc1cc2oc(=O)cc(C)c2cc1OC(C)=O	?	7.9µM*	?	?	?
COc1ccc(NCCNc2ccc(OC)cc2)cc1	1%	7.9µM*	5	-9%	0%
COCCCNC(=S)Nc1ccc(C)cc1	.	0%	-10	5%	10%
CC(C)N1C(=O)CC(Nc2cccc3cccc(N)c23)C1=O (centres undefined)	?	?	-3	.	-11%
CO[C@@H]1COC(=O)C/C=C\[C@@H](C)[C@@H]2C=C[C@H](O)[C@@H](COC(=O)CCC[C@H]1C)O2	.	.	.	-9%[17.4 µM]	4%[17.5 µM]
NNC(=O)c1cc2c(ccc3ccccc32)o1	-5%	?	1	-4%	-14%
Nc1n[nH]c(N)c1N=Nc1ccc2c(c1)OCO2	-8%	13µM*	-3	-2%	-3%
CCc1cc(-c2oncc2-c2ccc(OC)cc2)c(O)cc1OC	.	.	.	-1%	5%
COc1cc(-c2nc3ccccn3c2NCC2CCCO2)ccc1O (centres undefined)	3%	28µM*	7	1%	8%
CCCCCCCCCCCCCCOc1ccc(C(=O)O)o1	.	.	.	-2%	-6%
O=c1c2nc(Br)n([C@@H]3O[C@@H]4CO[P@@](O)(=S)O[C@H]4[C@H]3O)c2nc2[nH]c(-c3ccccc3)cn12	.	.	.	1%	5%
COCCCNC(=S)NNC(=S)Nc1ccc(F)cc1F	1%	16µM*	-3	0%	4%
N.N.N.N.N.N.N.N.N.N.N.N.N.N.O.O.[Cl-].[Cl-].[Cl-].[Cl-].[Cl-].[Cl-].[Ru].[Ru].[Ru]	.	.	-15	2%	6%
CC(C)N1C(=O)CC(Nc2ccc(N3CCOCC3)cc2)C1=O (centres undefined)	-6%	25µM*	-13	-2%	1%
Cc1ccc(S(=O)(=O)N2CCN(CC(=O)N/N=C/c3ccc(C)o3)CC2)cc1	?	-24%	-1	-9%	7%
CCOC(=O)Cc1csc(NC(=O)NC2(C(F)(F)F)Oc3ccccc3O2)n1	-9%	18µM*	-4	-5%	1%
CC(=O)Oc1c(C)cc(O)c2ccccc12	2%	14µM*	-1	2%	4%
CCOC(=O)c1c(N)sc2c1CCCC2	2%	35µM*	2	-8%	4%
COc1ccc(Cl)cc1NC(=S)NNC(=O)c1cccnc1	-6%	?	-8	1%	-11%
Cc1ccc(OCCC(=O)N2CCN(c3ccc(O)cc3)CC2)cc1	.	13µM*	-6	-10%	0%
CC(C)[C@H](NC(=O)[C@H](CCCCN)NC(=O)[C@@H](NC(=O)[C@@H]1CCCN1C(=O)[C@H](CCCN=C(N)N)NC(=O)[C@H](CCCN=C(N)N)NC(=O)[C@H](CCCCN)NC(=O)[C@H](CCCCN)NC(=O)CNC(=O)[C@@H](NC(=O)[C@@H]1CCCN1C(=O)[C@@H](N)CCCCN)C(C)C)C(C)C)C(=O)N[C@@H](Cc1ccc(O)cc1)C(=O)N1CCC[C@H]1C(=O)O	.	.	.	4%	5%
Oc1cc(O)c2c(c1)O[C@H](c1ccc(O)c(O)c1)[C@H](O)C2	.	10µM*	7	11%[29.1 µM]	7%[29.1 µM]
O=C(O)c1ccccc1Cc1ccccc1	.	.	.	1%	7%
SMILES	GAA inh	GAA glycogen	GLA inh pH 4.5	GAA spleen mod	GLA spleen mod
COc1cc(OC)cc(-c2nnc3n2N=C(c2ccc(OC)cc2OC)CS3)c1	.	.	.	2%	2%
CCc1c(C(=O)NNC(=S)NCCc2ccccc2)csc1C	4%	?	1	-9%	-5%
COc1ccc(N2C(=O)C(Cl)=C(Nc3c(C)n(C)n(-c4ccccc4)c3=O)C2=O)cc1	6%	25µM*	-14	2%	-2%
Cc1ccccc1N=C1NC(=O)CS1	2%	6%	-1	0%	-1%
OC1CCN(C(=S)Nc2ccc(Nc3ccccc3)cc2)CC1	8%	4µM*	-2	5%	2%
Cc1cc(NC(=O)CN2CCN(S(=O)(=O)c3ccc(Cl)cc3)CC2)no1	-6%	1%	2	-4%	1%
Cc1c(NC(=O)/C(C#N)=C/c2ccc(-c3cccc(Cl)c3)o2)c(=O)n(-c2ccccc2)n1C	?	-8%	-9	-7%	-9%
CC(C)C[C@H](NC(=O)[C@H](CCCCN)NC(=O)CNC(=O)[C@H](CC(C)C)NC(=O)[C@@H](NC(=O)[C@@H]1CSSC[C@H](N)C(=O)N[C@@H](CO)C(=O)N[C@@H](CC(N)=O)C(=O)N[C@@H](CC(C)C)C(=O)N[C@@H](CO)C(=O)N[C@@H]([C@@H](C)O)C(=O)N1)C(C)C)C(=O)N[C@@H](CO)C(=O)N[C@@H](CCC(N)=O)C(=O)N[C@@H](CCC(=O)O)C(=O)N[C@@H](CC(C)C)C(=O)N[C@@H](Cc1cnc[nH]1)C(=O)N[C@@H](CCCCN)C(=O)N[C@@H](CC(C)C)C(=O)N[C@@H](CCC(N)=O)C(=O)N[C@H](C(=O)N[C@@H](Cc1ccc(O)cc1)C(=O)N1CCC[C@H]1C(=O)N[C@@H](CCCNC(=N)N)C(=O)N[C@H](C(=O)N[C@@H](CC(N)=O)C(=O)N[C@H](C(=O)NCC(=O)N[C@@H](CO)C(=O)NCC(=O)N[C@H](C(=O)N1CCC[C@H]1C(N)=O)[C@@H](C)O)[C@@H](C)O)[C@@H](C)O)[C@@H](C)O	.	.	.	8%	6%
CC1(C(=O)O)NCCc2cc(O)c(O)cc21 (centres undefined)	.	.	.	10%	-1%
COc1ccc(NC2=C(Cl)C(=O)N(c3ccccc3)C2=O)c(OC)c1	-9%[15.4 µM]	3%	.	-7%	-10%
COc1ccc(S(=O)(=O)N2CCN(CC(=O)c3ccc(O)c(O)c3)CC2)cc1	.	10µM*	.	.	.
Cc1c(NS(=O)(=O)c2ccccc2)cc(Cl)c(O)c1C	-7%	14µM*	15	-1%	-3%
Cc1c(NS(=O)(=O)c2ccccc2)cc(C(C)C)c(O)c1S(=O)(=O)c1ccc(Cl)cc1	.	11µM*	.	.	.
COc1ccc(OC)c(S(=O)(=O)Nc2ccc(O)c3ccccc23)c1	-2%	14µM*	2	-7%	1%
NC(=O)Cc1c[nH]c2cccc(O)c12	1%	10µM*	7	4%	-2%
C/C(=C\C(=O)c1ccccc1)Nc1ccc(O)cc1	-7%	40µM*	-1	-5%	0%
OC[C@H]1OC(O)[C@H](O)[C@@H](O)[C@@H]1O (some centres undefined)	.	.	.	3%	10%
CC(=O)OC[C@@H]1O[C@@H](O/N=C2/C[C@@H](O)[C@@H](O)[C@@H]3[C@@H]4C(=O)N([C@@H](C)c5ccccc5)C(=O)[C@H]4CC[C@@H]23)[C@H](OC(C)=O)[C@H](OC(C)=O)[C@@H]1OC(C)=O	.	.	.	-2%[17.4 µM]	-8%[17.5 µM]
O=C(CN1CCN(c2ccc(O)cc2)CC1)Nc1cc([N+](=O)[O-])ccc1Cl	2%	11µM*	-2	3%	11%
COc1cccc(CNC(=O)Nc2cccs2)c1	-4%	?	-6	-17%	6%
CC1CCC(NC(=O)Nc2cccs2)CC1 (centres undefined)	-8%	16µM*	1	-7%	0%
CN1C(=O)/C(=C/C=C2\SCCN2C)N(C)C1=S	?	11µM*	-11[21.1 µM]	-3%	-3%
Cc1oc2c(O)c(O)ccc2c(=O)c1-c1ccc(Cl)cc1	.	7.1µM*	.	.	.
CCc1cccc(C)c1Nc1c(-c2cccc(O)c2)nc2sccn12	.	35µM*	.	.	.

Bioassay records deposited in PubChem BioAssay by National Center for Advancing Translational Sciences (NCATS).
